Test results as given in PubChem BioAssay (NCI).
This is part of a sample that, as a whole, favours compounds with a hit. Of some 79,000 tested, about 15% had one in any assay. Values without a mark were called inactive. The source made the active and inactive calls. No stated cut-off is given here; in the data, active means growth inhibition above about 70%; inactive means the rest.

Key:
[1] = NCI Yeast Anticancer Drug Screen. Data for the rad52 strain (AID 147);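 further: 0% = growth of vehicle-treated control cultures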; conditions: S. cerevisiae rad52 mutant growth inhibition, stronger effect = higher value
In short: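 Here a repair-compromised yeast strain receives each compound; its growth is then quantified and normalised to vehicle-only controls.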

[2] = NCI Yeast Anticancer Drug Screen. Data for the wt1 strain (AID 149);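 further: 0% = growth of vehicle-treated wt1 cultures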; conditions: S. cerevisiae wt1 strain (SPY 50644) growth inhibition, stronger effect = higher value
In short: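 Each compound is tested on wt1 yeast and the loss of growth versus vehicle gives the inhibition value.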

[3] = NCI Yeast Anticancer Drug Screen. Data for the rad50EPP+ strain (AID 151);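 further: 0% = growth of vehicle-treated control cultures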; conditions: S. cerevisiae rad50 mutant strain, stronger effect = higher value
In short: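 Read-out is yeast growth inhibition relative to vehicle; cells used were the rad50EPP+ strain.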

[4] = NCI Yeast Anticancer Drug Screen. Data for the mgt1 strain (AID 153); conditions: S. cerevisiae mgt1 mutant growth inhibition, stronger effect = higher value
In short: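 Measured: inhibition of mgt1 yeast growth by compound, normalized to vehicle-treated cultures.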

[5] = NCI Yeast Anticancer Drug Screen. Data for the rad50 strain (AID 155);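 further: 0% = growth of vehicle-only cultures of the same strain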; conditions: S. cerevisiae rad50 strain growth inhibition, stronger effect = higher value
In short: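 Vehicle-treated cultures provide the reference for the growth inhibition reported for compound-exposed, repair-deficient yeast.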

[6] = NCI Yeast Anticancer Drug Screen. Data for the mec2-1 strain (AID 157); conditions: S. cerevisiae mec2-1 strain, stronger effect = higher value
In short: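 Using mec2-1 yeast: add compound, measure growth, express inhibition versus vehicle-treated cultures.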

[7] = NCI Yeast Anticancer Drug Screen. Data for the rad14 strain (AID 159);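 further: 0% = growth of vehicle-treated control cultures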; conditions: S. cerevisiae rad14 strain growth inhibition, stronger effect = higher value
In short: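 Inhibition of growth is reported for a repair-deficient yeast mutant following compound treatment, calculated relative to cultures that received vehicle.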

[8] = NCI Yeast Anticancer Drug Screen. Data for the sgs1 mgt1 strain (AID 161);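 further: 0% = growth of cultures given vehicle only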; conditions: S. cerevisiae sgs1 mgt1 strain, stronger effect = higher value
In short: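 Yeast cells carrying a defined DNA-repair defect were exposed to test compounds. Growth inhibition was measured relative to vehicle-treated controls.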

[9] = NCI Yeast Anticancer Drug Screen. Data for the CLN2oe strain (AID 163);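 further: 0% = growth of vehicle-only control cultures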; conditions: S. cerevisiae CLN2oe strain, stronger effect = higher value
In short: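 Whole-cell yeast growth assay. A strain engineered for altered cell-cycle control received compound, and inhibition relative to vehicle-treated cultures was recorded.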

[10] = NCI Yeast Anticancer Drug Screen. Data for the cln2 rad14 strain (AID 165);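 further: 0% = growth equal to vehicle treated cultures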; conditions: S. cerevisiae cln2 rad14 strain, stronger effect = higher value
In short: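 Yeast strain cln2 rad14, bearing defects in cell cycle control and DNA repair, serves as the test system; values reflect growth inhibition compared with vehicle.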

[11] = NCI Yeast Anticancer Drug Screen. Data for the bub3 strain (AID 167); conditions: S. cerevisiae bub3 mutant strain, stronger effect = higher value
In short: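 Mutant yeast screening strain plus compound; vehicle-treated cultures serve as the 0% inhibition reference.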

[12] = NCI Yeast Anticancer Drug Screen. Data for the wt2 strain (AID 169); conditions: S. cerevisiae wt2 strain growth inhibition, stronger effect = higher value
In short: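 Treated yeast vs. vehicle-treated yeast: growth inhibition determined.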

[13] = NCI Yeast Anticancer Drug Screen. Data for the mlh1 strain (AID 171);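 further: 0% = growth of vehicle-treated control cultures of the same strain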; conditions: S. cerevisiae mlh1 strain growth inhibition, stronger effect = higher value
In short: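 A yeast strain with a defined genetic lesion serves as the test organism. Cultures receive compound or vehicle, and growth is measured.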

[14] = NCI Yeast Anticancer Drug Screen. Data for the sgs1 strain (AID 173);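 further: 0% = growth of vehicle-only control cultures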; conditions: S. cerevisiae sgs1 mutant, stronger effect = higher value
In short: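 A genetically defined yeast mutant is incubated with the test compound, and its growth is compared to that of the same strain given vehicle.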

[15] = NCI Yeast Anticancer Drug Screen. Data for the mlh1 rad18 strain (AID 175); conditions: S. cerevisiae mlh1 rad18 strain growth inhibition, stronger effect = higher value
In short: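 Steps: expose repair-defective yeast to compound; measure growth; express inhibition against vehicle-treated controls.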

[16] = NCI Yeast Anticancer Drug Screen. Data for the rad18 strain (AID 177); conditions: S. cerevisiae rad18 mutant growth inhibition, stronger effect = higher value
In short: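 Measured value is growth inhibition of a yeast strain bearing a DNA repair alteration, referenced to vehicle-treated cells.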

[17] = at 5.0 µM (retest, dose inferred, filed as 0.5)
[18] = at 50.0 µM (retest, dose inferred, filed as 5.0)

## C/C(=N\Sc1ccccc1)c1ccccc1O
[1]; at 1.2 µM
  growth inhibition: 1%
[1]; at 3.7 µM
  growth inhibition: 4%
[1]; at 11.0 µM
  growth inhibition: 2%
[1]; at 33.0 µM
  growth inhibition: 21%
[1]; at 100.0 µM
  growth inhibition: 85% (active)
[2]; at 1.2 µM
  growth inhibition: -3%
[2]; at 3.7 µM
  growth inhibition: -4%
[2]; at 11.0 µM
  growth inhibition: -4%
[2]; at 33.0 µM
  growth inhibition: 4%
[2]; at 100.0 µM
  growth inhibition: 64%
[3]; at 1.2 µM
  growth inhibition: 3%
[3]; at 3.7 µM
  growth inhibition: 5%
[3]; at 11.0 µM
  growth inhibition: 9%
[3]; at 33.0 µM
  growth inhibition: 35%
[3]; at 100.0 µM
  growth inhibition: 91% (active)
[4]; at 1.2 µM
  growth inhibition: 2%
[4]; at 3.7 µM
  growth inhibition: -2%
[4]; at 11.0 µM
  growth inhibition: -1%
[4]; at 33.0 µM
  growth inhibition: 8%
[4]; at 100.0 µM
  growth inhibition: 62%
[5]; at 1.2 µM
  growth inhibition: -3%
[5]; at 3.7 µM
  growth inhibition: -4%
[5]; [17]
  growth inhibition: -144%
[5]; at 11.0 µM
  growth inhibition: 7%
[5]; at 33.0 µM
  growth inhibition: 16%
[5]; [18]
  growth inhibition: 71% (active)
[5]; at 50.0 µM
  growth inhibition: 79% (active)
[5]; at 100.0 µM
  growth inhibition: 90% (active)
[6]; at 1.2 µM
  growth inhibition: -1%
[6]; at 3.7 µM
  growth inhibition: 2%
[6]; [17]
  growth inhibition: -48%
[6]; at 11.0 µM
  growth inhibition: -11%
[6]; at 33.0 µM
  growth inhibition: -1%
[6]; [18]
  growth inhibition: -4%
[6]; at 50.0 µM
  growth inhibition: 51.5%
[6]; at 100.0 µM
  growth inhibition: 62%
[7]; at 1.2 µM
  growth inhibition: -4%
[7]; at 3.7 µM
  growth inhibition: -9%
[7]; at 11.0 µM
  growth inhibition: -5%
[7]; at 33.0 µM
  growth inhibition: 9%
[7]; at 100.0 µM
  growth inhibition: 63%
[8]; [17]
  growth inhibition: -63%
[8]; [18]
  growth inhibition: 49%
[8]; at 50.0 µM
  growth inhibition: 33.5%
[9]; at 1.2 µM
  growth inhibition: 2%
[9]; at 3.7 µM
  growth inhibition: -1%
[9]; at 11.0 µM
  growth inhibition: 2%
[9]; at 33.0 µM
  growth inhibition: 1%
[9]; at 100.0 µM
  growth inhibition: 39%
[10]; [17]
  growth inhibition: -59%
[10]; [18]
  growth inhibition: -38%
[10]; at 50.0 µM
  growth inhibition: 11.5%
[11]; at 1.2 µM
  growth inhibition: 0%
[11]; at 3.7 µM
  growth inhibition: 2%
[11]; [17]
  growth inhibition: -62%
[11]; at 11.0 µM
  growth inhibition: -1%
[11]; at 33.0 µM
  growth inhibition: 5%
[11]; [18]
  growth inhibition: 55%
[11]; at 50.0 µM
  growth inhibition: 49.2%
[11]; at 100.0 µM
  growth inhibition: 53%
[12]; at 1.2 µM
  growth inhibition: 1%
[12]; at 3.7 µM
  growth inhibition: 2%
[12]; at 11.0 µM
  growth inhibition: 1%
[12]; at 33.0 µM
  growth inhibition: 0%
[12]; at 100.0 µM
  growth inhibition: 62%
[13]; at 1.2 µM
  growth inhibition: 2%
[13]; at 3.7 µM
  growth inhibition: 3%
[13]; at 11.0 µM
  growth inhibition: -2%
[13]; at 33.0 µM
  growth inhibition: 13%
[13]; at 100.0 µM
  growth inhibition: 79% (active)
[14]; at 1.2 µM
  growth inhibition: 1%
[14]; at 3.7 µM
  growth inhibition: 4%
[14]; at 11.0 µM
  growth inhibition: 10%
[14]; at 33.0 µM
  growth inhibition: 35%
[14]; at 100.0 µM
  growth inhibition: 91% (active)
[15]; [17]
  growth inhibition: -115%
[15]; [18]
  growth inhibition: 59%
[15]; at 50.0 µM
  growth inhibition: 94.2% (active)
[16]; at 1.2 µM
  growth inhibition: -2%
[16]; at 3.7 µM
  growth inhibition: 0%
[16]; at 11.0 µM
  growth inhibition: 4%
[16]; at 33.0 µM
  growth inhibition: 21%
[16]; at 100.0 µM
  growth inhibition: 90% (active)

## OC(CC(O)(C(F)(F)F)C(F)(F)F)c1ccc(C(O)CC(O)(C(F)(F)F)C(F)(F)F)cc1 (stereo not drawn)
[1]; at 1.2 µM
  growth inhibition: 47%
[1]; at 3.7 µM
  growth inhibition: 64%
[1]; at 11.0 µM
  growth inhibition: 95% (active)
[1]; at 33.0 µM
  growth inhibition: 99% (active)
[1]; at 100.0 µM
  growth inhibition: 99% (active)
[2]; at 1.2 µM
  growth inhibition: 23%
[2]; at 3.7 µM
  growth inhibition: 32%
[2]; at 11.0 µM
  growth inhibition: 94% (active)
[2]; at 33.0 µM
  growth inhibition: 99% (active)
[2]; at 100.0 µM
  growth inhibition: 100% (active)
[3]; at 1.2 µM
  growth inhibition: -2%
[3]; at 3.7 µM
  growth inhibition: 0%
[3]; at 11.0 µM
  growth inhibition: 9%
[3]; at 33.0 µM
  growth inhibition: 25%
[3]; at 100.0 µM
  growth inhibition: 60%
[4]; at 1.2 µM
  growth inhibition: 22%
[4]; at 3.7 µM
  growth inhibition: 22%
[4]; at 11.0 µM
  growth inhibition: 91% (active)
[4]; at 33.0 µM
  growth inhibition: 99% (active)
[4]; at 100.0 µM
  growth inhibition: 99% (active)
[5]; at 1.2 µM
  growth inhibition: 35%
[5]; at 3.7 µM
  growth inhibition: 50%
[5]; [17]
  growth inhibition: 36%
[5]; at 11.0 µM
  growth inhibition: 92% (active)
[5]; at 33.0 µM
  growth inhibition: 98% (active)
[5]; [18]
  growth inhibition: 100% (active)
[5]; at 50.0 µM
  growth inhibition: 99% (active)
[5]; at 100.0 µM
  growth inhibition: 92% (active)
[6]; at 1.2 µM
  growth inhibition: 18%
[6]; at 3.7 µM
  growth inhibition: 38%
[6]; [17]
  growth inhibition: 42%
[6]; at 11.0 µM
  growth inhibition: 94% (active)
[6]; at 33.0 µM
  growth inhibition: 99% (active)
[6]; [18]
  growth inhibition: 100% (active)
[6]; at 50.0 µM
  growth inhibition: 99.5% (active)
[6]; at 100.0 µM
  growth inhibition: 99% (active)
[7]; at 1.2 µM
  growth inhibition: 26%
[7]; at 3.7 µM
  growth inhibition: 19%
[7]; at 11.0 µM
  growth inhibition: 95% (active)
[7]; at 33.0 µM
  growth inhibition: 99% (active)
[7]; at 100.0 µM
  growth inhibition: 99% (active)
[8]; [17]
  growth inhibition: 26%
[8]; [18]
  growth inhibition: 100% (active)
[8]; at 50.0 µM
  growth inhibition: 99.5% (active)
[9]; at 1.2 µM
  growth inhibition: 3%
[9]; at 3.7 µM
  growth inhibition: 68%
[9]; at 11.0 µM
  growth inhibition: 99% (active)
[9]; at 33.0 µM
  growth inhibition: 99% (active)
[9]; at 100.0 µM
  growth inhibition: 100% (active)
[10]; [17]
  growth inhibition: 68%
[10]; [18]
  growth inhibition: 100% (active)
[10]; at 50.0 µM
  growth inhibition: 99.2% (active)
[11]; at 1.2 µM
  growth inhibition: -2%
[11]; at 3.7 µM
  growth inhibition: 37%
[11]; [17]
  growth inhibition: 15%
[11]; at 11.0 µM
  growth inhibition: 95% (active)
[11]; at 33.0 µM
  growth inhibition: 99% (active)
[11]; [18]
  growth inhibition: 100% (active)
[11]; at 50.0 µM
  growth inhibition: 99.5% (active)
[11]; at 100.0 µM
  growth inhibition: 99% (active)
[12]; at 1.2 µM
  growth inhibition: -1%
[12]; at 3.7 µM
  growth inhibition: 17%
[12]; at 11.0 µM
  growth inhibition: 98% (active)
[12]; at 33.0 µM
  growth inhibition: 99% (active)
[12]; at 100.0 µM
  growth inhibition: 100% (active)
[13]; at 1.2 µM
  growth inhibition: 19%
[13]; at 3.7 µM
  growth inhibition: 11%
[13]; at 11.0 µM
  growth inhibition: 90% (active)
[13]; at 33.0 µM
  growth inhibition: 99% (active)
[13]; at 100.0 µM
  growth inhibition: 99% (active)
[14]; at 1.2 µM
  growth inhibition: 26%
[14]; at 3.7 µM
  growth inhibition: 26%
[14]; at 11.0 µM
  growth inhibition: 87% (active)
[14]; at 33.0 µM
  growth inhibition: 99% (active)
[14]; at 100.0 µM
  growth inhibition: 99% (active)
[16]; at 1.2 µM
  growth inhibition: 40%
[16]; at 3.7 µM
  growth inhibition: 41%
[16]; at 11.0 µM
  growth inhibition: 91% (active)
[16]; at 33.0 µM
  growth inhibition: 98% (active)
[16]; at 100.0 µM
  growth inhibition: 97% (active)
